In the library only some 3.3% were active in any assay of this set; here they are far more common.
Vaccinia mCherry – vaccinia inhibition (mCherry reporter) | Vaccinia virus mCherry reporter infection, fluorescence | Potency, µM (highest dose often 36.5 µM), for the others: at the top dose activity change, negative = inhibition, hits mostly inhibitors | 310,000 tested, 0.63% active; calls by dose curve; tested in A549 cells; also: nearly all actives have a fitted effect of over 35% in size
Vaccinia Venus – inhibitors of vaccinia virus (Venus reporter). Vaccinia virus Venus reporter expression, fluorescence. Potency, µM (titrated, usually from 36.5 µM), for the others: at the top dose activity change, negative = inhibition, most hits filed as inhibitors. 330,000 tested, 0.46% active; calls by dose curve; tested in A549 cells; also: nearly all actives have a fitted effect of over 30% in size
HCV inhibitor – HCV inhibition. 340,000 tested, 3.4% active. Potency, µM (series often up to 41.8 µM), without a hit: at the highest dose activity change, negative = inhibition, actives largely listed as inhibitors. Huh7.5.1 HCVcc-Cre infection, luciferase reporter, 44 h. AID 651820; active = well fitted inhibition curve with a large enough effect; inconclusive = small, poorly fitted or top-dose-only effect, or another doubt; inactive = no such curve, though single readings can be large or run the other way
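HCVcc-Cre virus at an moi near 0.5 was added right after compound to cells cultured 4 h from seeding (1,000 cells/well). Luciferase activity was determined 44 h later, 15 min after substrate addition at RT.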
Numbers without * were called inactive. % is scaled to controls: 0 for no effect and ±100 for the full control effect; potency is read from the fitted curve at half-maximal effect.

`O=C(CN(C1CCCCC1)S(=O)(=O)c1ccc(F)cc1)NCC1CCCO1` (stereo not drawn) gave Vaccinia mCherry inconclusive, Vaccinia Venus 11.2µM* and HCV inhibitor inconclusive.
C=C(C(=O)c1ccccc1)C(C(=C)C(=O)c1ccccc1)c1ccc(OC)cc1 was read as HCV inhibitor 3.55µM*.
For COc1ccccc1-c1c(C)nn2c(N)c(-c3ccccc3)cnc12 the results were Vaccinia mCherry inactive, Vaccinia Venus -21.0% and HCV inhibitor inconclusive.
For O=C(CN(C1CCCCC1)S(=O)(=O)c1ccccc1)NCC1CCCO1 (stereo not drawn) the results were Vaccinia mCherry 3.5%, Vaccinia Venus -4.9% and HCV inhibitor 2.8%.
`CC(C)CC1NC(=O)N(CC(=O)N2c3ccccc3NC(=O)C2(C)C)C1=O` (stereo not drawn) gave Vaccinia mCherry inactive, Vaccinia Venus -4.5% and HCV inhibitor -1.1%.
Screening COc1ccc(C(CC(=O)c2ccccc2)CC(=O)c2ccccc2)cc1 returned Vaccinia mCherry -4.7%, Vaccinia Venus 9.5% and HCV inhibitor -23.8%.
C=C(C(=O)c1ccccc1)C(C)C(=C)C(=O)c1ccccc1 was read as Vaccinia mCherry inconclusive, Vaccinia Venus inconclusive and HCV inhibitor 14.1µM*.
`Cc1ccccc1CNC(=O)C1CCN(c2nnc(-n3c(C)ccc3C)s2)CC1` gave Vaccinia mCherry -16.2% and Vaccinia Venus -17.0%.
`CCCCn1c(=O)n(CC2CCC(C(=O)NCCCOC)CC2)c(=O)c2sccc21` (stereo not drawn) gave Vaccinia mCherry -15.3% and Vaccinia Venus -2.1%.
`COc1ccc(S(=O)(=O)N2CCN(C(=O)CCc3c[nH]c4ccccc34)CC2)cc1` gave HCV inhibitor 0.1%.
COc1ccc(N2CC3=C(C2=O)C(c2ccc(Br)cc2)NC(=O)N3C)cc1 (stereo not drawn) was read as Vaccinia mCherry -9.7% and Vaccinia Venus -10.7%.
COc1ccc(CCNc2cc(C)nc3c(-c4ccccc4)cnn23)cc1OC was read as Vaccinia mCherry -10.6%, Vaccinia Venus -20.0% and HCV inhibitor inconclusive.
Screening N#C/C(=C\c1cccc(O)c1)C(=O)O returned Vaccinia mCherry -7.0% and Vaccinia Venus -4.4%.
For Cc1ccc(S(=O)(=O)N2CCN(c3nc(-n4ccnn4)nc4ccccc34)CC2)cc1 the results were Vaccinia mCherry -12.4% and Vaccinia Venus -10.0%.
CC(C)C[C@@H]1NC(=O)[C@H](Cc2ccccc2)N(C)C(=O)[C@H](C)NC(=O)c2ccccc2NC(=O)[C@H](Cc2ccc(O)cc2)N(C)C1=O was read as Vaccinia mCherry inconclusive, Vaccinia Venus -23.6% and HCV inhibitor 8.91µM*.
For COc1ccc(-c2c(C)nn3c(NC4CCCC4)cc(C)nc23)cc1OC the results were HCV inhibitor 10µM*.
For O=C(NC1CCCCCC1)c1ccc(CS(=O)c2cccc(Cl)c2)o1 (stereo not drawn) the results were Vaccinia mCherry -9.3% and Vaccinia Venus -7.0%.
Screening CCN(CC)C(=O)C1CCN(c2cc(C)nc3c(-c4ccc(OC)c(OC)c4)c(C)nn23)CC1 returned Vaccinia mCherry -11.3% and Vaccinia Venus -5.6%.
CC1(C)CC(C)(c2ccc(O)cc2O)N(c2cccc(Cl)c2)C(=S)N1 (stereo not drawn) was read as Vaccinia Venus -11.4% and HCV inhibitor inconclusive.
Cn1cc(C(=O)CCl)c2ccccc21 was read as HCV inhibitor 7.94µM*.
For COc1ccccc1-c1cnn2c(NCCc3ccccc3)cc(C)nc12 the results were Vaccinia mCherry -8.5%, Vaccinia Venus -9.3% and HCV inhibitor 10µM*.
Cn1cc(C(N)=O)c2ccccc21 was read as Vaccinia mCherry -12.7%, Vaccinia Venus -13.5% and HCV inhibitor 15.8%.
C=C(C(=O)c1ccccc1)C(c1ccccc1)C(C)C(=O)c1ccccc1 (stereo not drawn) was read as Vaccinia mCherry inconclusive, Vaccinia Venus inconclusive and HCV inhibitor 4.3%.
For O=S1(=O)CCOC[C@H](c2ccccc2)N1Cc1cccc(Cl)c1 the results were Vaccinia mCherry -5.2%, Vaccinia Venus -14.1% and HCV inhibitor -2.6%.
CC1(C)CC(C)(c2ccc(O)cc2O)N(c2ccc3ccccc3c2)C(=S)N1 (stereo not drawn) was read as Vaccinia Venus inconclusive and HCV inhibitor 10µM*.
N#C/C(=C\c1ccc(O)cc1)C(=O)O was read as Vaccinia mCherry 9.6%, Vaccinia Venus -18.2% and HCV inhibitor 1.12µM*.
`CCOCCCNC(=O)C1CCN(c2cc(C)nc3c(-c4ccc(OC)c(OC)c4)c(C)nn23)CC1` gave HCV inhibitor 11.2µM*.

Source: PubChem BioAssay
